About 83,000 compounds went through this panel and 20% of them were active in at least one assay; those are over-represented in the sample as a whole.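 A percent growth of 40 corresponds to 60% growth inhibition; 0 means no net growth; -100 means all cells died. Active threshold: below 10.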 Values without a mark were called inactive. Activity calls are given as the source filed them.

Holding throughout (experiment): NCI-60 one-dose screen, 48 h (100 = growth as untreated, 0 = no growth, -100 = all killed)
One assay relates to SR leukemia. To be noted: 10 µM unless noted.
In another assay the test system is RPMI-8226 leukemia. The settings on record: 10 µM unless noted.
For a further assay, the system named is OVCAR-8 ovarian. The settings on record: 10 µM unless noted.
The subject of the next assay is OVCAR-5 ovarian. The settings on record: 10 µM unless noted.
Another assay has as its system OVCAR-4 ovarian. The settings on record: 10 µM.
The test system of another assay is IGROV1 ovarian. The settings on record: 10 µM unless noted.
A further assay concerns OVCAR-3 ovarian. The settings on record: 10 µM unless noted.
A further assay concerns HS 578T breast. The settings on record: 10 µM unless noted.
The subject of the next assay is NCI/ADR-RES ovarian. To be noted: 10 µM unless noted.
Another assay relates to T-47D breast. The settings on record: 10 µM unless noted.
For another assay, the system named is BT-549 breast. To be noted: 10 µM unless noted.
The test system of another assay is MDA-MB-435 melanoma. To be noted: 10 µM unless noted.
The subject of another assay is SW-620 colon. To be noted: 10 µM unless noted.
For another assay, the system named is MCF7 breast. To be noted: 10 µM unless noted.
The test system of the next assay is HCT-116 colon. To be noted: 10 µM unless noted.
The next assay deals with HCC-2998 colon. To be noted: 10 µM unless noted.
The test system of the next assay is KM12 colon. To be noted: 10 µM unless noted.
A further assay concerns SK-OV-3 ovarian. To be noted: 10 µM unless noted.

With `Cc1cc(N2CCCCCC2)nc(N2CCN(CC(=O)Nc3ccc4c(ccn4Cc4ccccc4)c3)CC2)n1`, the growth with SR leukemia was 23.4%; in the assay with RPMI-8226 leukemia, 43.9%; with OVCAR-8 ovarian, 32.5%; in the assay with OVCAR-5 ovarian, 74.4%; with OVCAR-4 ovarian it was 46.1%; with IGROV1 ovarian, 49.9%. Moreover, the growth with OVCAR-3 ovarian was 55.4%; in the assay on HS 578T breast it was 47.2%; with NCI/ADR-RES ovarian it was 37.6%; with T-47D breast, 20.2%; with BT-549 breast, 59%; in the assay with MDA-MB-435 melanoma, 67.7%. For the same molecule, the growth in the assay on SW-620 colon is 63.2%; in the assay on MCF7 breast, 24.1%; with HCT-116 colon it was 32%; in the assay on HCC-2998 colon, 91.7%; with KM12 colon it was 35%.

Take `Cc1cccc(C[C@H](NC(=O)Nc2ccc(Cl)cc2F)C(=O)N[C@@H]2C(=O)N3C[C@H](O)C[C@H]3C(=O)N3CCN(C)C[C@H]3C(=O)N[C@@H](C)C(=O)N3C[C@H](C)C[C@H]3C(=O)O[C@H]2C)c1`: the growth with SR leukemia is 45%; with RPMI-8226 leukemia, 22.6%; in the assay on OVCAR-8 ovarian it was 26.9%; in the assay with OVCAR-5 ovarian it was 38.8%; in the assay with OVCAR-4 ovarian, 15.4%; with IGROV1 ovarian, 50.7%. For the same molecule, the growth is 17.2% in the assay on OVCAR-3 ovarian; 43% in the assay on HS 578T breast; 107% in the assay with NCI/ADR-RES ovarian; 21.5% with T-47D breast; 17.2% in the assay on BT-549 breast; 22.1% with MDA-MB-435 melanoma. The growth in the assay on SW-620 colon is 42.4%; in the assay on MCF7 breast, 23%; in the assay with HCT-116 colon, 9.83% (active); in the assay on HCC-2998 colon it was 34.5%; in the assay with KM12 colon it was 40.5%.

Turning to `Cn1cc(-c2nnc(-c3cn(C)c4ncc(Br)cc34)o2)c2ccccc21`, the growth in the assay on SR leukemia is 52.7%; with RPMI-8226 leukemia it was 88.5%; in the assay on OVCAR-8 ovarian it was 93.4%; with OVCAR-5 ovarian, 93.4%; in the assay on OVCAR-4 ovarian, 90.3%; in the assay on IGROV1 ovarian, 65.8%. Further, the growth with OVCAR-3 ovarian is 88.2%; in the assay with HS 578T breast, 89.6%; with NCI/ADR-RES ovarian, 68.9%; in the assay with T-47D breast, 62%; in the assay on BT-549 breast, 95.2%; in the assay on MDA-MB-435 melanoma, 27.4%. Also, the growth is 83.6% with SW-620 colon; 44.7% in the assay on MCF7 breast; 98% in the assay on HCT-116 colon; 95.9% with HCC-2998 colon; 56.3% with KM12 colon.

With `Cn1cc(-c2nnc(-c3cn(C)c4ncccc34)o2)c2ccccc21`, the growth in the assay with SR leukemia is 19.1%; with RPMI-8226 leukemia it was 31.3%; in the assay with OVCAR-8 ovarian, 49.8%; with OVCAR-5 ovarian, 55.5%; in the assay on OVCAR-4 ovarian, 36.5%; in the assay on IGROV1 ovarian, 28%. Further, the growth with OVCAR-3 ovarian was -12% (active); in the assay with HS 578T breast, 30.9%; with NCI/ADR-RES ovarian, 11.9%; in the assay with T-47D breast, 12.2%; in the assay on BT-549 breast, 42.4%; in the assay on MDA-MB-435 melanoma it was -32.8% (active). Besides, the growth in the assay on SW-620 colon was 26.7%; with MCF7 breast it was 20.2%; with HCT-116 colon it was 23%; with HCC-2998 colon, 65.7%.

Consider `CCCSc1nc(N)nc2nc[nH]c12`, for which the growth with SR leukemia is 107%; with RPMI-8226 leukemia it was 101%; in the assay with OVCAR-8 ovarian, 99.8%; in the assay with OVCAR-5 ovarian, 108%; in the assay on OVCAR-4 ovarian, 114%; with IGROV1 ovarian, 80.8%. For the same molecule, the growth is 103% with OVCAR-3 ovarian; 135% with HS 578T breast; 108% with NCI/ADR-RES ovarian; 97.6% in the assay with T-47D breast; 156% with BT-549 breast; 117% in the assay on MDA-MB-435 melanoma. Besides, the growth in the assay on SW-620 colon is 113%; in the assay with MCF7 breast, 104%; with HCT-116 colon it was 95.3%; with HCC-2998 colon, 115%; in the assay on KM12 colon it was 114%.

On to `O=C(CCN1CCCCC1)c1ccc(Cl)cc1`, for which the growth in the assay on SR leukemia was 112%; in the assay with RPMI-8226 leukemia, 85.8%; in the assay on OVCAR-8 ovarian, 113%; in the assay on OVCAR-5 ovarian, 102%; in the assay with OVCAR-4 ovarian it was 105%; with SK-OV-3 ovarian it was 103%. The growth is 108% with HS 578T breast; 114% in the assay with NCI/ADR-RES ovarian; 92.6% with T-47D breast; 105% with MDA-MB-435 melanoma; 103% in the assay on SW-620 colon; 91.8% in the assay on MCF7 breast. For the same molecule, the growth with HCT-116 colon is 96.7%; with HCC-2998 colon, 112%; with KM12 colon it was 102%.

`CCn1cc(-c2cc(-c3ccc(Cl)cc3)nc(N)n2)c(-c2ccc(Br)cc2)n1`: the growth in the assay with SR leukemia is 69.7%; in the assay with RPMI-8226 leukemia it was 66.2%; in the assay on OVCAR-8 ovarian, 84.9%; in the assay on OVCAR-5 ovarian, 68.7%; with OVCAR-4 ovarian it was 82.2%; in the assay with IGROV1 ovarian, 68.1%. Further, the growth was 88.5% with OVCAR-3 ovarian; 96.7% in the assay with HS 578T breast; 80.3% in the assay with NCI/ADR-RES ovarian; 48.1% with T-47D breast; 91.3% in the assay on BT-549 breast; 92.8% with MDA-MB-435 melanoma. In addition, the growth with SW-620 colon is 99.7%; with MCF7 breast it was 72.2%; in the assay with HCT-116 colon it was 66.3%; in the assay on HCC-2998 colon, 92.9%; with KM12 colon it was 77.7%.

With `c1ccc(-c2nnc(-c3c[nH]c4ncccc34)s2)cc1`, the growth with SR leukemia is 83.6%; in the assay with RPMI-8226 leukemia, 91.9%; in the assay on OVCAR-8 ovarian it was 98.9%; in the assay with OVCAR-5 ovarian it was 125%; in the assay on OVCAR-4 ovarian it was 89.4%; in the assay on IGROV1 ovarian, 54.6%. For the same molecule, the growth is 88.5% in the assay with OVCAR-3 ovarian; 97.1% with HS 578T breast; 95.7% in the assay with NCI/ADR-RES ovarian; 40.5% in the assay with T-47D breast; 95.3% in the assay on BT-549 breast; 94.8% in the assay on MDA-MB-435 melanoma. For the same molecule, the growth in the assay with SW-620 colon was 104%; in the assay on MCF7 breast it was 54.1%; with HCT-116 colon, 91%; in the assay on HCC-2998 colon it was 111%; in the assay with KM12 colon it was 93.2%.

Take `Cc1ccc(-c2cc(-c3ccc(C)cc3)nc(N3CCN(CCNc4ccnc5cc(Cl)ccc45)CC3)n2)cc1`: the growth in the assay on SR leukemia is -1.09% (active); in the assay on RPMI-8226 leukemia it was 19.4%; in the assay with OVCAR-8 ovarian, 25.4%; in the assay with OVCAR-5 ovarian it was 79.4%; in the assay on OVCAR-4 ovarian, -59.4% (active); in the assay with IGROV1 ovarian, 5.07% (active). Besides, the growth was -53.6% (active) in the assay with OVCAR-3 ovarian; -22.6% (active) in the assay with HS 578T breast; 6.51% (active) in the assay with NCI/ADR-RES ovarian; 71.8% with T-47D breast; 67.6% in the assay on BT-549 breast; 23.3% in the assay with MDA-MB-435 melanoma. Besides, the growth in the assay with SW-620 colon is -29.1% (active); in the assay on MCF7 breast, 15.5%; in the assay with HCT-116 colon, -3.1% (active); in the assay on HCC-2998 colon it was 16.6%; with KM12 colon it was 31.9%.

(Values after PubChem BioAssay (NCI).)
